HTR2A ag: agonists of mouse serotonin 5-HT2A receptor (HTR2A) | P35363 | CHO-K1 mHTR2A beta-arrestin complementation, luminescence; percent of 30 µM serotonin response | activation, % at 7.6 µM | 360,000 tested, 0.66% active | AID 624169;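 active = activation above a run cutoff, the mean activation of all tested compounds plus 3 SD, cut at about 14% in these data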
HTR5A ag: activates human HTR5A in OPRM1-OPRD1 agonist counter-screen; HTR5A agonist assay, luminescence, cell-based; 340,000 tested, 0.61% active; activation, % at 9.3 µM; in the data active = activation mostly above about 9.5%, no sharp cut-off; inactive = mostly below about 7.6%
Target sequence (P47898 whole entry, looked up): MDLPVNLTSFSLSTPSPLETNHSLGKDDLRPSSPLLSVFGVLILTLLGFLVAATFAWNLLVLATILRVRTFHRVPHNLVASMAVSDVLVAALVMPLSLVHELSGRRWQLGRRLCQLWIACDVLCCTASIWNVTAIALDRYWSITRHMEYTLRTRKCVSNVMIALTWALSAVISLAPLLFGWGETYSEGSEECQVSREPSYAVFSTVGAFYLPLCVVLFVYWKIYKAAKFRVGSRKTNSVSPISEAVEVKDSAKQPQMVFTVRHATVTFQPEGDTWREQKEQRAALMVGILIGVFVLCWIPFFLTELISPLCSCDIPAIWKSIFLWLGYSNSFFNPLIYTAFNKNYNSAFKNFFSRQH
HTR5A inv ctr: HTR5A inverse agonism, opioid heterodimer counter-screen; P47898; HTR5A cell line, luminescence; inhibition, % at 9.3 µM; 340,000 tested, 0.083% active; AID 504634; in the data active = inhibition mostly above about 23%, no sharp cut-off; inactive = mostly below about 18%
MOR-DOR ag: OPRM1-OPRD1 heterodimerization agonism | activation, % at 9.3 µM | 340,000 tested, 0.3% active | AID 504326 | cells, luminescence | P35372+P41143; in the data active = activation above about 18%
OPRM1-OPRD1 inv: mu-delta opioid heterodimer inverse agonism. AID 504357. inhibition, % at 9.3 µM. cell-based MOR-DOR heterodimer luminescence. 340,000 tested, 0.21% active. P35372+P41143; in the data active = inhibition above about 22%, passing the limit was not always enough
HGIII-sPLA2 inh: Inhibits HGIII-sPLA2 liposome hydrolysis, primary screen | Q9NZ20 | QFRET BODIPY PC-A2 liposome hydrolysis, fluorescence | inhibition, % at 12.2 µM | 370,000 tested, 0.56% active | AID 743126;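 active = inhibition above mean plus 3 SD of compounds lying within the high and low control bounds, cut at about 19% in these data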
hGIII sPLA2 conf: human GIII-sPLA2 inhibition, confirmation. inhibition, % at 12.2 µM. recombinant hGIII-sPLA2, BODIPY PC-A2 QFRET fluorescence. 2,000 tested, 34% active. shares compounds with HGIII-sPLA2 inh;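 active = mean inhibition across triplicates above the hit cutoff set in the earlier primary screen, cut at about 19% in these data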
BODIPY interf: 535nm fluorescence interference, HGIII-sPLA2 counter-screen; inhibition, % at 12.2 µM; 2,000 tested, 8.5% active; shares compounds with HGIII-sPLA2 inh; AID 743282; BODIPY FL product fluorescence interference, QFRET;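 active = average inhibition above the solvent-only control mean plus 3 SD, cut at about 6% in these data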
Each line names hits and unclear results; the compound was inactive in the other large screens (follow-up assays come after a bar, where shown). The list is not random: actives were taken first. Their share in the collection is about 2.2%.

CC1=C(C(=O)Nc2ccccc2C)C(c2ccc(C)o2)NC(=S)N1 (stereo not given)	HGIII-sPLA2 inh 20.1 | hGIII sPLA2 conf 22.0 | BODIPY interf inactive
O=C(CCc1ccccc1)N[C@H]1[C@@H](OC(=O)c2ccc([N+](=O)[O-])cc2)CCC[C@]12C(=O)N(Cc1ccccc1)c1ccccc12	none (no result: HTR2A ag, HTR5A ag, HTR5A inv ctr, MOR-DOR ag, OPRM1-OPRD1 inv)
Cn1c(=O)c(=O)n(C)c2cc(N3CCCC3)c(NS(=O)(=O)c3ccc(F)cc3)cc21	none
Cc1cccc(C)c1NC(=S)N1CCCN(Cc2ccc(F)cc2)C1	none
CNCc1cc(Br)c(OCC(=O)Nc2ccccc2OC)c(OC)c1	none
CCc1ccc(Nc2n[n+](-c3ccccc3)c(-c3ccc(N(CC)CC)cc3)s2)cc1	HGIII-sPLA2 inh 22.7 | hGIII sPLA2 conf inactive | BODIPY interf inactive
O=C(OCC(=O)N1CCc2ccccc21)c1c2c(nc3ccccc13)CCCC2	none
CC(C)(C)OC(=O)CNC(=O)c1[nH]cnc1C(=O)NC1CCN(C(=O)OC(C)(C)C)CC1	none (no result: HTR2A ag)
CCCCN(C)S(=O)(=O)c1c(C)[nH]c(=O)[nH]c1=O	HGIII-sPLA2 inh 19 | hGIII sPLA2 conf inactive | BODIPY interf inactive
O=C(COC(=O)c1cnccn1)c1ccc2ccccc2c1	none
C(=N\Nc1nc(Nc2ccccc2)nc(N2CCOCC2)n1)/c1c[nH]c2ccccc12	none (no result: HTR2A ag, HTR5A ag, HTR5A inv ctr, MOR-DOR ag, OPRM1-OPRD1 inv)

Screening results from PubChem BioAssay.
